Assay outcomes as filed in PubChem.
PLK1 PBD block = PLK1 (human) polo-box domain binding inhibition | 360,000 tested, 2.8% active | Plk1 PBD binding of FITC phosphopeptide, fluorescence polarization | Potency, µM, for inactives: max response, negative = inhibition, usual class: inhibitors | P53350; further: series mostly up to about 57 µM; on the % scale 0 is the no-effect control and ±100 the full control effect; nearly all actives have a fitted effect of over 65% in size
VDR inh = vitamin D3 receptor (human) inhibition; VDR-SRC2-3 peptide fluorescence polarization, 2 h; P11473; Potency, µM, without a hit: max response, negative = inhibition, usual class: inhibitors; 400,000 tested, 0.93% active; AID 504847; further: on the % scale 0 is the no-effect control and ±100 the full control effect
Target sequence (P11473 whole entry, looked up): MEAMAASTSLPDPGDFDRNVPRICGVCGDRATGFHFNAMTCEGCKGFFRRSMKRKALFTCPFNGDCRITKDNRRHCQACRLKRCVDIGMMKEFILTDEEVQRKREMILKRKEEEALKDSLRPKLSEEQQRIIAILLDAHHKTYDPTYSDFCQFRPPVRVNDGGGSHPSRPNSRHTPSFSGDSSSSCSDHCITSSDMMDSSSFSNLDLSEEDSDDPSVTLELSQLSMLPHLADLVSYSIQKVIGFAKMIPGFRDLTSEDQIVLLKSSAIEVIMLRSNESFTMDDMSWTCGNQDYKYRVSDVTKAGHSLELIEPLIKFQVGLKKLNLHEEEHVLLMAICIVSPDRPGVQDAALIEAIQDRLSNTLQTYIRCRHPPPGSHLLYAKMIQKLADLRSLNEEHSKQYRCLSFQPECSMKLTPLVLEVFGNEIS
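Measured by FP: displacement of SRC2-3 coactivator peptide from VDR by library compounds, following a two-hour ambient incubation.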
GLS inhibitor = inhibitors of human glutaminase (GLS); GLS enzymatic activity, qHTS titration; O94925; 410,000 tested, 0.21% active; Potency, µM (top dose mostly 45.5 µM), for the others: at the highest dose activity change, negative = inhibition, usual class: inhibitors; further: on the % scale 0 is the no-effect control and ±100 the full control effect
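Human kidney-isoform GLS in 45 mM KH2PO4 pH 8.2, 0.02% Tween-20, with compound, started with 1mM L-Glutamine (added stock). Glutamate oxidase/HRP/Amplex red coupled fluorescence read at start and after 30 min at RT.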
Mito fusion act = mitochondrial division inhibition or fusion activation; S. cerevisiae fusion-defective mutant growth rescue, CellTiterGlo 48 h; Potency, µM (highest dose often 46.1 µM), inactives show top-dose growth rescue (activation), most hits filed as activators; 320,000 tested, 0.23% active; AID 485298; further: % of control where 0% means no effect; nearly all actives have a fitted effect of over 45% in size
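Yeast fusion mutant, YPEG (non-fermentable carbon), compound, 48 h at 37C non-permissive; CellTiterGlo added, 10 min RT, luminescence read. Rescued growth = division inhibition.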
PKM2 act = PKM2 (human) enzyme activation | Potency, µM (titrated, usually from 57.5 µM), for the others: at the top dose activation, usual class: activators | purified PKM2, Kinase-Glo ATP luminescence, activation; response scale: 0% is enzyme alone, no compound | P14618 | 260,000 tested, 0.34% active; further: on the % scale 0 is the no-effect control and ±100 the full control effect; nearly all actives have a fitted effect of over 55% in size
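Purified hPK-M2 (>95%) run at intermediate activity with 0.1 mM ADP and 0.5 mM PEP in 50 mM imidazole pH 7.2, KCl, MgCl2; 1 h room temperature. ATP formed read by Kinase-Glo luminescence; normalized to uninhibited and no-enzyme controls.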
KAT2A inh = inhibitors of human GCN5L2 histone acetyltransferase; GCN5L2 HAT assay, ThioGlo1 CoA-SH fluorescence; 390,000 tested, 0.21% active; Q92830; AID 504327; Potency, µM (titrated, usually from 58.9 µM), for the others: top-dose activity change, negative = inhibition, actives largely listed as inhibitors; further: on the % scale 0 is the no-effect control and ±100 the full control effect
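Fluorescence readout, Ex340nm/Em540nm: ThioGlo1 (50uM final) reacts with free CoA thiol released as 20nM GCN5L2 acetylates H3(1-25) peptide (75uM) using acetyl-CoA (70uM). Compound and enzyme sat 15 min beforehand; 20 min room-temperature reaction.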
Active calls of the source: *; ? = inconclusive; . = no result shown; ! = repeats disagree; [ ] = dose if it differs, or a comment. Sampled rows, rich in hits. Any-hit rate of the full collection: about 3.4%. The call rests on the fitted dose curve; in most records, active means well fitted curve in the direction sought with a large enough effect; inconclusive means small, poorly fitted or top-dose-only effect, or another doubt; inactive means no such curve, though single readings can be large; an effect the other way counts as inactive or inconclusive. Potency means the concentration at half of the fitted maximal effect.

SMILES	PLK1 PBD block	VDR inh	GLS inhibitor	Mito fusion act	PKM2 act	KAT2A inh
S=c1[nH]c2cc3c(cc2[nH]1)OCCO3	-19.6%	1.4%	-24.7%	1.8%	11.1%	-3.2%
CC[C@H](C)[C@H](N)C(=O)N[C@H]1CCC(=O)NCC(C(=O)N[C@@H](Cc2ccc(O)cc2)C(=O)N[C@@H](CCCNC(=N)N)C(=O)N[C@@H](CC(C)C)C(=O)N[C@@H](CCCNC(=N)N)C(=O)N[C@@H](Cc2ccc(O)cc2)C(N)=O)NC(=O)[C@@H]2CCCN2C(=O)[C@@H](NC(=O)[C@@H](N)[C@@H](C)CC)CCC(=O)NCC(C(=O)N[C@@H](Cc2ccc(O)cc2)C(=O)N[C@@H](CCCNC(=N)N)C(=O)N[C@@H](CC(C)C)C(=O)N[C@@H](CCCNC(=N)N)C(=O)N[C@@H](Cc2ccc(O)cc2)C(N)=O)NC(=O)[C@@H]2CCCN2C1=O (stereo partly drawn)	.	9.6%	.	.	.	43.1%
CCOc1cc(/C=N/Nc2ccc(S(=O)(=O)Nc3ccccc3C(=O)O)cc2[N+](=O)[O-])cc(Cl)c1O	7.52µM*	.	1.6%	.	.	.
COc1ccc(/C=C/C2=C[C@]3(C)C[C@]2(C)[C@H](c2ccc(OC)cc2)CC3=O)cc1	.	-5.2%	.	.	.	.
CC(C)C[C@@H](CC(=O)N[C@@H](CCCN)CC(=O)N[C@@H]1CCCC[C@H]1C(=O)N[C@H](CC(=O)N[C@@H](CCC(=O)O)CC(=O)O)CC(C)C)NC(=O)[C@@H]1CNCC[C@H]1N	.	3.0%	.	.	.	.
O=C(COC(=O)Cc1ccsc1)Nc1cccc(Cl)c1	3.1%	0.7%	-1.0%	0.6%	.	-5.9%
COCCn1c(SCC(=O)Nc2cccc(S(N)(=O)=O)c2)nc2cc(Cl)ccc2c1=O	7.52µM*	?	?	3.9%	0.4%	-1.9%
O=C(O)c1cc(N/N=C/c2ccc(-c3ccccc3)cc2)ccc1Cl	9.47µM*	?	?	12.2%	.	22.4%
COc1c(CC=C(C)C)cc(C2CC(=O)c3c(O)cc(O)cc3O2)cc1CC=C(C)C (stereo not drawn)	-7.2%	-23.6%	17.5%	2.9%	-8.5%	?
COc1ccc(-c2oc3ccccc3c2C(=O)OCc2ccccc2)cc1	23.8µM*	-20.2%	4.1%	1.0%	1.4%	-3.0%
CN1C(=O)/C(=C/c2ccc(-c3ccccc3[N+](=O)[O-])o2)SC1=Nc1ccc(Cl)c(C(=O)O)c1	26.7µM*	?	?	0.7%	25.8%	31.7%
CC1CCc2nc(NC(=O)C3CCCO3)sc2C1 (stereo not drawn)	23.8µM*	5.5%	-2.8%	1.7%	2.7%	-11.7%
COc1ccc(C(=O)N/N=C(/C)c2ccc(N3CCCCC3)cc2)cc1	29.9µM*	?	?	-12.3%	0.6%	-8.7%
Cc1ccc(S(=O)(=O)Nc2cccc(-c3ccc(N4CCCCCC4)nn3)c2)c(C)c1	26.7µM*	?	6.2%	-0.4%	.	-20.6%
CNC(=S)NCCCCc1cnc[nH]1	.	5.7%	.	.	.	12.0%
COc1ccc(C(CNC(=O)c2ccco2)N2CCCC2)cc1 (stereo not drawn)	-18.3%	-17.1%	5.6%	-2.3%	.	-0.4%
CC(C)CC(=O)Nc1cccc(-c2nc3ccccc3[nH]2)c1	26.7µM*	?	56.8%	-1.9%	1.8%	2.7%
Cc1ccccc1Nc1c(-c2ccc(N3CCOCC3)cc2)nc2ccc(Cl)cn12	.	-18.4%	-2.7%	.	.	-15.9%
COc1cc(/C=C2/C(=O)ON=C2c2ccccc2)ccc1O	?	50.1µM*	3.7%	-8.6%	10.2%	-14.4%
O=c1c(-c2cccs2)nc2cnc(N3CCNCC3)nc2n1Cc1cccs1	.	103.7%	.	.	.	?
O=C(CN1C(=O)CSC1=O)Nc1ccc(F)c(F)c1F	23.8µM*	-17.2%	49.9%	0.6%	3.4%	-3.2%
CCN(c1ccccc1)c1cc2ccccc2c(=O)[nH]1	29.9µM*	?	?	17.2%	2.7%[0.46 µM]	-12.8%
COc1ccc(C(=S)N2CCCCCC2)cc1	26.7µM*	?	-7.4%	-1.1%	3.3%	-4.6%
Cc1ccc(CCC(=O)NCc2ccccc2)o1	-12.8%	-1.8%	-5.7%	-2.4%	0.5%[11.5 µM]	-7.1%
O=C1NC(=S)N/C1=C\c1ccccc1OCc1ccc(C(=O)O)cc1	-8.0%	27.6%	-7.3%	-0.2%	-0.2%	-9.9%
SMILES	PLK1 PBD block	VDR inh	GLS inhibitor	Mito fusion act	PKM2 act	KAT2A inh
O=S(=O)(Nc1c(O)ccc2ccccc12)c1ccccc1	23.8µM*	?	15.6%	.	.	.
CNS(=O)(=O)c1ccc2nc(NC(=O)c3ccc(N4C(=O)CCC4=O)cc3)sc2c1	7.52µM*	?	?	-9.7%	-8.7%	?
O=C(CCCN1C(=O)c2cccnc2Oc2ccc(Cl)cc21)NCc1ccccc1F	.	10.9%	-9.4%	.	.	-9.5%
COc1cc(OC)cc(C(=O)Nc2ccc3c(c2)N(C2CCCC2)C(=O)c2ccccc2S3)c1	.	5.1%	6.4%	.	.	-3.4%
CCc1cccc(OCC(=O)Nc2ccc(S(=O)(=O)Nc3ncccn3)cc2)c1	.	-7.3%	0.9%	.	.	-2.4%
CCOC(=O)c1ccc(-n2c(=S)sc3c(=O)[nH]c(C)nc32)cc1	5.32µM*	50.1µM*	-17.9%	2.0%	-5.7%	-29.4%
O=C(NCc1cccnc1)c1ccc(Cl)c(S(=O)(=O)N2CCCCCC2)c1	26.7µM*	?	42.7%	-1.0%	15.3%	-0.8%
O=C1/C(=C\c2cccc(O)c2O)SC(=S)N1Cc1ccccc1	2.99µM*	-29.3%	23.8%	-2.2%	-3.2%	20µM*
CCCC[C@]12Cc3ccccc3C(O1)c1c(cc(-c3ccccc3)oc1=O)O2	.	.	.	0.1%[9.22 µM]	19.4%[11.5 µM]	-6.5%[12.7 µM]
S=c1[nH]nc(-c2ccc(Br)cc2)n1Cc1ccccc1	11.9µM*	?	?	18.5%	1.3%	-4.8%
COc1cc(/C=C/C(=O)OCC(=O)NCCN2C(=O)CSC2=O)ccc1OCC#N	2.9%	-6.1%	-3.5%	-5.3%	.	-3.0%
Cc1ccc(NCc2nnc(SCC(N)=O)n2CC2CCCO2)c(C)c1 (stereo not drawn)	29.9µM*	-12.2%	4.6%	-3.3%	-1.7%	-5.9%
CCCn1c(SCC(=O)NCc2ccc(F)cc2)n[nH]c1=O	21.2µM*	3.4%	2.2%	0.1%	-0.8%	-5.4%
COc1ccc(NS(=O)(=O)c2ccc(C)cc2)c([N+](=O)[O-])c1	26.7µM*	?	16.0%	-2.1%	20.8%	2.3%
CCCCC(CC)COS(=O)(=O)O (stereo not drawn)	.	2.0%	4.6%	.	.	6.4%
CC1CC1c1ccc(/C=C(\C#N)C(=O)Nc2cccc(Cl)c2Cl)o1 (stereo not drawn)	4.9%	7.2%	-7.4%	1.6%	-3.3%	-4.4%
